These results are taken from PubChem BioAssay.

Each structure is given as a SMILES string. The source made the active and inactive calls.

In test [1] the test system is Plasmodium falciparum Sir2 (PF13_0152, Sir2A). The experiment in a line: pfSir2 binders on small-molecule microarrays, primary screen, biochemical, small-molecule microarray, 635 nm fluorescence (AID 1098).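 Note: score merges spot fluorescence intensity with its signal-to-noise ratio.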 The following applies: small-molecule microarray binding, fluorescence 635 nm; higher = more signal.
The nature of test [2]: small-molecule microarray binders of probe aDKK1, primary screen, biochemical, biotinylated probe, 635/667 nm fluorescence (AID 1099).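 Note: score merges 667nm spot fluorescence with signal to noise across triplicate slides; reference of the scale not given here.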 Conditions: higher = more signal.
A short description of test [3]: small-molecule microarray binders of probe aCHRDL2, primary screen, biochemical, biotinylated probe, 635/667 nm fluorescence (AID 1100). Conditions: higher = more signal.
Test [4] is described as follows: splicing luciferase reporter signal modulators, primary screen, spliceosome inhibition project, cell-based, HEK293, splice +/- reporter (AID 1101).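 Note: HEK293 cells carrying a splicing-competent luciferase reporter gene; test concentration not given here.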 The following applies: luminescence, 24 h, higher = more signal, called active from +8 up or from −8 down.
Test [5] addresses Fibroblast growth factor 10 (Homo sapiens) (UniProt O15520). In words: FGF10 binders on small-molecule microarrays, primary screen, biochemical, small-molecule microarray, 635 nm fluorescence (AID 1102). The following applies: FGF10 binding, fluorescence 635 nm, higher = more signal.
Test [6] has as its system glycogen synthase kinase-3 (GSK3A per assay name; protocol says GSK3B). The experiment in a line: GSK3 binders on small-molecule microarrays, primary screen, biochemical, small-molecule microarray, 635 nm fluorescence, GSK3A (AID 1103). Note: the record names both GSK3A and GSK3B. The following applies: small-molecule microarray binding, fluorescence 635 nm; higher = more signal.
The target of test [7] is Epidermal growth factor receptor (Homo sapiens) (UniProt P00533). The experiment in a line: EGFR binders on small-molecule microarrays, primary screen, biochemical, small-molecule microarray, 635 nm fluorescence (AID 1104).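 Note: score merges 667 nm emission intensity with spot signal to noise over triplicate slides.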 The following applies: EGFR binding, higher = more signal.
The target of test [8] is Follistatin-related protein 3 (Homo sapiens) (UniProt O95633). The experiment in a line: FSTL3 binders on small-molecule microarrays, primary screen, biochemical, small-molecule microarray, 635 nm fluorescence (AID 1105).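 Note: score merges emission near 667 nm and signal to noise per printed spot across three slides.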 Conditions: FSTL3 binding, higher = more signal.
The target of test [9] is Dickkopf-related protein 1 (Homo sapiens) (UniProt O94907). The experiment in a line: DKK1 binders on small-molecule microarrays, primary screen, biochemical, small-molecule microarray, 635 nm fluorescence scan (AID 1106).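 Note: score merges emission near 667 nm with signal to noise over three replicate slides.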 Conditions: DKK1 binding, higher = more signal.
In test [10] the test system is Inhibin beta A chain (activin A). The experiment in a line: INHBA (activin A) binders on microarrays, primary screen, biochemical, small-molecule microarray, 635 nm fluorescence scan (AID 1107).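 Note: mouse activin A protein probed at 4.33 µg/mL on printed slides; score merges bound-protein fluorescence near 667 nm with spot signal-to-noise.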 The following applies: small-molecule microarray binding, higher = more signal.

Sequence of Follistatin-related protein 3 (Homo sapiens) (O95633 whole entry, looked up): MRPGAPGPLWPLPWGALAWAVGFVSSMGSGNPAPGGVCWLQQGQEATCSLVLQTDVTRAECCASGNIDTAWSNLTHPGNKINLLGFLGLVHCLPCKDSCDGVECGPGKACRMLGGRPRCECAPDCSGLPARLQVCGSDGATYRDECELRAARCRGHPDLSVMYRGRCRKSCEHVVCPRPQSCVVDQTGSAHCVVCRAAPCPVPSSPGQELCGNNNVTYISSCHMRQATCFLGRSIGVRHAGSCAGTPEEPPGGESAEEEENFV
Sequence of Fibroblast growth factor 10 (Homo sapiens) (O15520 whole entry, looked up): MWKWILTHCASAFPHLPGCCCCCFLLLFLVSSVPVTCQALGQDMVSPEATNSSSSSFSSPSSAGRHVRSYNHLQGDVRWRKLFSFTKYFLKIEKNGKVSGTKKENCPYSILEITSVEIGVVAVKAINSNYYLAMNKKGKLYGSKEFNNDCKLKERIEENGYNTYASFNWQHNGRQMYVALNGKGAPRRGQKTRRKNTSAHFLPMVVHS
Sequence of Epidermal growth factor receptor (Homo sapiens) (P00533 whole entry, looked up): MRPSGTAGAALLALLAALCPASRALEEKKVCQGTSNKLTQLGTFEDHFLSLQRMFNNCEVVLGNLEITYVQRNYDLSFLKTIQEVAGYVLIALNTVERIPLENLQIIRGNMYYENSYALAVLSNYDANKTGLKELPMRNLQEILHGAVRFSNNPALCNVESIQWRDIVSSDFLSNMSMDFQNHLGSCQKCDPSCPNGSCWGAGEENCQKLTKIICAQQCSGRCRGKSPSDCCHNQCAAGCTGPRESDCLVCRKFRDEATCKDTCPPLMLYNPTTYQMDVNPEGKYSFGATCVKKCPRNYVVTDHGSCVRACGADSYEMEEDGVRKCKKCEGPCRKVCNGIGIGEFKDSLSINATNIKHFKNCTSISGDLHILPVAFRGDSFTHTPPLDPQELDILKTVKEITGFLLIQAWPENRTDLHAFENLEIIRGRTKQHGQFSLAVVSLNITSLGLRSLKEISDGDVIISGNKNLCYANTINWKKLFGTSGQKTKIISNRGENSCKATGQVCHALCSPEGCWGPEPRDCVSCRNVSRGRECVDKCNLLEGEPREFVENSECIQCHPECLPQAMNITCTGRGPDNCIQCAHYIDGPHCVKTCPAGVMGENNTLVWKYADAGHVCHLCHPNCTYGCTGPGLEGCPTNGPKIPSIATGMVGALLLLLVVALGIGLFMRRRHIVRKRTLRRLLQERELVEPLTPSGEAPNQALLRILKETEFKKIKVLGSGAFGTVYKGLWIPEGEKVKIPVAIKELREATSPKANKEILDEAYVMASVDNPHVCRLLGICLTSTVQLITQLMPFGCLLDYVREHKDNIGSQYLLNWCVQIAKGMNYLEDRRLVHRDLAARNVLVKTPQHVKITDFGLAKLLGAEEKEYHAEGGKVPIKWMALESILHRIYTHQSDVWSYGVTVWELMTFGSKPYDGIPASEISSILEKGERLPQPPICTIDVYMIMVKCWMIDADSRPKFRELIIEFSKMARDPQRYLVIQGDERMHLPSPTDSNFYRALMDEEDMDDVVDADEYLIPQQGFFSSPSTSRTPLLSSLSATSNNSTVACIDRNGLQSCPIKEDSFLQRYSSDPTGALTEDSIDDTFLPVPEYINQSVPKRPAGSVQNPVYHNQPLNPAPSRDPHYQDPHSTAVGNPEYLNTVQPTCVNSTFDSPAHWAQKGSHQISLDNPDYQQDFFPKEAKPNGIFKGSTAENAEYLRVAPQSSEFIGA
Sequence of Dickkopf-related protein 1 (Homo sapiens) (O94907 whole entry, looked up): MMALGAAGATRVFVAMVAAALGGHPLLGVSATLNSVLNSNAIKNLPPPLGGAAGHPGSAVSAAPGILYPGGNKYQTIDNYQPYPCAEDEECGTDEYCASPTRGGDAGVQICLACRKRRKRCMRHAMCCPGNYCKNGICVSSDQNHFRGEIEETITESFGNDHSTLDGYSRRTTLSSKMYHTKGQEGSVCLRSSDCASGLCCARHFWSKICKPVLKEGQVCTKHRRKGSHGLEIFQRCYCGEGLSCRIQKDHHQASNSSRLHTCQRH

On to `C#CCOc1ccc(C[C@@H](C(=O)OC)N(CC#C)[C@@H](/C=C/C2CC2)[C@H](O)Cc2ccccc2)cc1`, for which the composite z-score was -0.103 in test [1]; -0.285 in test [2]; 0.846 in [3]; -0.327 in test [5]; -0.829 in test [6]; -0.92 in test [7]. In addition, the results for the composite z-score in [8], in [9] and in test [10] were -0.806, -0.429 and 0.899, respectively. The z-score in [4] is 0.0683 (inactive).
Turning to `COc1cc2c(cc1O)C(c1cccs1)N(Cc1cccc(OC(F)(F)F)c1)CC2` (stereo not given), the composite z-score in test [1] was 1.77; in [2] it was -0.293; in test [3], 0.154; in [5], -0.153; in test [6] it was -0.0228; in [7], -0.0017. For the same compound, the values for the composite z-score in [8], in test [9] and in test [10] were 0.105, -0.183 and 1.41, respectively. Besides, the z-score in [4] was 0.965 (inactive).
With `NC(=O)[C@@]1(Cc2ccccc2)N=C(c2ccc(OCCCO)cc2)O[C@H]1c1ccccc1`, the composite z-score in test [1] is 0.363; in test [2] it was 0.963; in [3] it was 1.22; in test [5], 1.15; in test [6], -0.327; in test [7] it was 0.0149. For the same compound, the composite z-score was -0.68 in test [8], -0.348 in test [9] and 0.87 in test [10]. In addition, the z-score in [4] was -1.26 (inactive).
`CN(C)C(=O)[C@]1(Cc2ccccc2)N=C(c2ccc(OCCCO)cc2)O[C@@H]1c1ccccc1N=[N+]=[N-]`: the composite z-score in test [1] worked out at 0.684; in test [2], 0.74; in test [3], 1.05; in test [5], 1.5; in test [6], 1.3; in [7], 0.382. Moreover, the composite z-score in test [8] amounted to 0.817; in test [9], 0.173; in test [10] it was 1.25. Further, in test [4], the z-score was -0.968 (inactive).
As for `C#CCN(C/C=C/c1ccccc1)[C@H](CO)c1ccccc1`, the composite z-score was -0.222 in [1]; -0.583 in [2]; -0.506 in test [3]; 0.0797 in test [5]; 0.0831 in [6]; -0.0239 in [7]. In addition, the figures for the composite z-score in test [8], in test [9] and in test [10] were 0.598, 0.358 and -0.283, respectively. In test [4], the z-score was 0.985 (inactive).
Take `COc1ccc(CCNC(=O)[C@@]2(C)c3ccccc3C(=O)N(c3ccc(C)cn3)[C@H]2c2ccc(CO)cc2)cc1`: the composite z-score is -0.697 in test [1]; -0.0508 in [2]; 0.156 in test [3]; -1.2 in [5]; -0.831 in [6]; -1.03 in [7]. For the same compound, the composite z-score was -1.06 in test [8], -0.905 in [9] and 0.453 in test [10]. In test [4], the z-score is 0.981 (inactive).
For `CN1C(=O)C2C=CC(C(O)c3c(F)cccc3Cl)N(NC(=O)OC(C)(C)C)C2C1=O` (stereo not given), the composite z-score came to 1.39 in [1]; 0.868 in test [2]; 1.09 in test [3]; 0.458 in [5]; 0.891 in test [6]; 0.307 in [7]. Also, the composite z-score in test [8] is 0.649; in test [9] it was -0.438; in test [10], 0.449. For the same compound, in test [4], the z-score is 1.7 (inactive).
Take `CN1C(=O)C2C=CC(C(O)c3ccc(F)cc3)N(N(c3ccccc3)c3ccccc3)C2C1=O` (stereo not given): the composite z-score was 1.46 in test [1]; 0.303 in [2]; 1.03 in [3]; 0.103 in test [5]; 0.0581 in [6]; -0.329 in test [7]. Besides, the composite z-score in test [8] is 0.549; in [9], -0.742; in [10], 0.984. Further, the z-score in test [4] was 1.9 (inactive).
`CCCCN1CC=CC23O[C@@H]4/C=C\CCCOC(=O)C4[C@H]2C(=O)N(CCCO)[C@@H]3C1=O` (stereo not given in full): the composite z-score in test [1] is 0.992; in test [2], -0.222; in [3] it was 0.421; in test [5], -1.11; in test [6], -0.224; in [7] it was -0.992. In addition, the composite z-score is -0.946 in test [8], -0.984 in test [9] and -0.27 in test [10]. Further, in [4], the z-score was 0.187 (inactive).
As to `CO[C@H]1O[C@H](CO)[C@@H](OC(=O)Nc2ccccc2-c2ccccc2)[C@H](OC(=O)Nc2ccccc2-c2ccccc2)[C@@H]1OC(=O)Nc1ccccc1-c1ccccc1`, the composite z-score in test [1] was 1.63; in test [2], 0.408; in test [3], 0.625; in test [5], 1.43; in [6] it was 1.12; in test [7], -0.168. Moreover, the values for the composite z-score in test [8], in test [9] and in test [10] were 1.03, 0.208 and 0.0923, respectively. Moreover, in [4], the z-score is 0.389 (inactive).
For the compound `O=C1NC(=O)C2C1C=CC(C(O)C=Cc1ccc([N+](=O)[O-])cc1)N2Nc1ccc(Cl)cc1Cl` (stereo not given), the composite z-score in test [1] stood at 0.373; in test [2], 1.19; in test [3] it was 1.17; in [5] it was 0.641; in test [6], 0.364; in [7] it was 0.41. Moreover, the composite z-score came to 1.02 in test [8], 0.0567 in test [9] and 1.11 in test [10]. For the same compound, the z-score in [4] is -0.509 (inactive).
As for `CC(C)=CCCC(C)=CC(O)C1C=CC2C(=O)N(c3ccccc3)C(=O)C2N1Nc1ccc(C(C)C)cc1` (stereo not given), the composite z-score in [1] is 0.855; in [2] it was -0.0008; in test [3] it was 0.816; in [5] it was 0.691; in test [6], 0.615; in [7], -0.0514. Moreover, the composite z-score was 0.966 in test [8], -0.609 in [9] and 0.583 in test [10]. In addition, in [4], the z-score is 0.433 (inactive).
In the case of `[N-]=[N+]=NCc1ccccc1[C@@H]1OC(c2ccc(OCCCO)cc2)=N[C@]1(CCS(=O)(=O)c1ccccc1)C(=O)N1CCOCC1`, the composite z-score in [1] is 1.46; in test [2], 1.27; in test [3] it was 1.31; in [5], 1.04; in test [6], 1.12; in [7], 0.117. For the same compound, the results for the composite z-score in test [8], in [9] and in [10] were 1.07, -0.242 and 0.933, respectively. Further, the z-score in [4] was -1.56 (inactive).
Turning to `COC(=O)[C@H](Cc1ccccc1)N[C@H](/C=C/C1CC1)[C@@H](O)Cc1ccccc1`, the composite z-score in test [1] was -0.111; in [2], -0.351; in test [3] it was 0.327; in test [5], -0.66; in test [6] it was -1.22; in test [7] it was -0.579. Besides, the composite z-score in test [8] is -0.244; in test [9], -0.506; in [10], 0.0419. Also, the z-score in test [4] is -1.16 (inactive).
Turning to `[N-]=[N+]=NCc1ccccc1[C@@H]1OC(c2ccc(OCCCO)cc2)=N[C@]1(CCS(=O)(=O)c1ccccc1)C(N)=O`, the composite z-score in test [1] amounted to 1.32; in test [2] it was 0.775; in test [3], 1.01; in test [5], 1.6; in test [6], 1.32; in test [7], 0.588. In addition, the composite z-score in test [8] was determined as 1.41; in [9], 1.47; in [10], 1.3. The z-score in test [4] was 0.25 (inactive).
Regarding `CC#CC(=O)Oc1ccc(Br)cc1C=CC(=O)OCC`, the composite z-score in [1] is -0.384; in test [2] it was 0.321; in test [3], 0.481; in test [5] it was -0.0853; in test [6] it was -0.108; in test [7], -0.257. For the same compound, the composite z-score was 0.137 in test [8], -0.382 in test [9] and 1.24 in test [10]. For the same compound, in test [4], the z-score was 1.07 (inactive).
